In PubChem BioAssay (NCI) one finds growth data, which are given here for 31 compounds.

This is part of a sample that, as a whole, favours compounds with a hit. Of some 83,000 tested, about 20% had one in any assay.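 48-hour exposure, single concentration, 96-well plates; percent growth endpoint where 0 means no net growth. Active: below 10.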 Unmarked numbers belong to inactive results. Activity calls are given as the source filed them.

Common to all, as to assay: NCI-60 one-dose screen, 48 h (100 = growth as untreated, 0 = no growth, -100 = all killed)
Details in all cases: 10 µM unless noted

The test system of test [1] is T-47D breast.
Test [2] relates to BT-549 breast.
In test [3] the test system is MDA-MB-435 melanoma.
The test system of test [4] is SW-620 colon.
For test [5], the system named is MCF7 breast.
Test [6] deals with HCT-116 colon.
Test [7] concerns HCC-2998 colon.
For test [8], the system named is KM12 colon.

Turning to `COc1ccc(Cl)cc1NC(=O)c1cc2c(n1C)-c1nc(NC(=O)C(C)C)sc1CC2`, the growth in test [1] was 68.2%; in test [2] it was 53%; in test [3], 93.8%; in test [4] it was 90.5%; in test [5] it was 84.5%; in test [6], 44.6%. The growth in test [7] is 122%; in test [8], 92.7%.
Turning to `COc1ccc(/C=C2\CS(=O)(=O)C/C(=C\c3ccc(OC)cc3)C2=O)cc1`, the growth is 14.6% in test [1]; -38.6% (active) in test [2]; -28.8% (active) in test [3]; 0.757% (active) in test [4]; -15% (active) in test [5]; -83.2% (active) in test [6]. The figures for the growth in test [7] and in test [8] were -98% (active) and -93.2% (active), respectively.
As to `O=C(Nc1ccc(-n2cc(-c3ccncc3)c(-c3ccc(O)c(Cl)c3)n2)cc1)c1ccc(Cl)c(C(F)(F)F)c1`, the growth was 39.8% in test [1]; 14.9% in test [2]; 16% in test [3]; 26.7% in test [4]; 20.9% in test [5]; 9.26% (active) in test [6]. In addition, the growth is 25.9% in test [7] and 15% in test [8].
Take `O=C(NNC(=O)c1ccc([N+](=O)[O-])cc1)c1ccc([N+](=O)[O-])cc1`: the growth in test [1] is 92%; in test [2], 89.8%; in test [3], 101%; in test [4] it was 106%; in test [5], 90.4%; in test [6], 84.6%. Also, the growth in test [7] is 104%; in test [8] it was 105%.
For the compound `Cc1cc(-c2ccccc2)nc2ccccc12`, the growth is 99.4% in test [1]; 108% in test [2]; 109% in test [3]; 102% in test [4]; 65.1% in test [5]; 99.7% in test [6]. Also, the growth in test [7] and in test [8] was 106% in each case.
As to `NCC(=O)NS(=O)(=O)OC[C@H]1O[C@@H](n2cnc3c(N)ncnc32)[C@H](O)[C@@H]1O`, the growth was 7.66% (active) in test [1]; 21.1% in test [2]; -49.8% (active) in test [3]; 3.71% (active) in test [4]; 8.27% (active) in test [5]; 6.57% (active) in test [6]. Also, the figures for the growth in test [7] and in test [8] were 41.4% and 0.735% (active), respectively.
For `O=C(CSc1nnc(-c2cc3c([nH]c4ccccc43)c(-c3cccc(O)c3)n2)n1-c1ccccc1)c1ccccc1`, the growth in test [1] is 53%; in test [2], 56%; in test [3], -33.3% (active); in test [4], 50%; in test [5], 13.7%; in test [6] it was 29.7%. Further, the figures for the growth in test [7] and in test [8] were 96% and 60.1%, respectively.
For the compound `Nc1nc(=S)ss1`, the growth in test [1] is 98.9%; in test [2], 101%; in test [3], 102%; in test [4], 99.2%; in test [5], 98.3%; in test [6] it was 97.3%. The growth in test [7] was 97%; in test [8], 111%.
With `CCOc1ccccc1C(=O)N1CCN(c2cc(Cl)cc(Cl)c2)CC1`, the growth was 49% in test [1]; -13.2% (active) in test [2]; -12.8% (active) in test [3]; 22.9% in test [4]; 15.2% in test [5]; -6.57% (active) in test [6]. Further, the growth is 16.4% in test [7] and 8.79% (active) in test [8].
For `Cc1ncc(CO)c(C(=O)O)c1O`, the growth in test [1] is 78.4%; in test [2] it was 86.6%; in test [3], 106%; in test [4] it was 108%; in test [5] it was 98.9%; in test [6], 78%. For the same compound, the growth in test [7] is 95.3%; in test [8], 101%.
As for `O=C(NCCNc1nccc(-c2c(-c3cccc(O)c3)nc3sccn23)n1)c1cc(N2CCOCC2)cc(C(F)(F)F)c1`, the growth is 77.7% in test [1]; 84.8% in test [2]; 34.7% in test [3]; 126% in test [4]; 85.4% in test [5]; 78.8% in test [6]. The growth in test [7] was 109%; in test [8], 97.3%.
As to `COc1ccc(SC2c3ccc(O)cc3Oc3nc(N)c(C#N)c(N)c32)cc1` (stereo not drawn), the growth in test [1] is 85.4%; in test [2], 30.7%; in test [3], 87%; in test [4] it was 105%; in test [5] it was 90.7%; in test [6] it was 94.9%. The results for the growth in test [7] and in test [8] were 92.7% and 65.5%, respectively.
Turning to `O=C1c2ccccc2C(=O)c2c(NCCN=Cc3c(O)ccc4ccccc34)cccc21`, the growth in test [1] was 75%; in test [2], 106%; in test [3], 96%; in test [4] it was 79.3%; in test [5] it was 72.6%; in test [6] it was 45.5%. The growth is 95.7% in test [7] and 89% in test [8].
As to `COc1ccc(C(=O)NC(=O)Nc2ccc3c(c2)NC(=O)/C3=C\c2[nH]c(C)c(C(=O)O)c2C)cc1`, the growth in test [1] was 45.3%; in test [2], 89%; in test [3] it was 85.2%; in test [4], 52.6%; in test [5], 75%; in test [6], 48.1%. Also, the growth in test [7] was 97.7%; in test [8], 17.8%.
For `COc1ccc(-c2c(NC(=O)Nc3ccc(Cl)c(C(F)(F)F)c3)cnn2-c2ccc(S(N)(=O)=O)cc2)cc1`, the growth is 16.9% in test [1]; 39.3% in test [2]; 24.3% in test [3]; 38.2% in test [4]; 11.5% in test [5]; 14.5% in test [6]. The growth was 28.5% in test [7] and 29.6% in test [8].
With `Cc1cn(-c2nc3c(c(NCc4ccccc4)n2)COCC3)c2cccc(C(N)=O)c12`, the growth in test [1] is 62.7% [0.5 µM]; in test [2], 89% [0.5 µM]; in test [3], 63.9% [0.5 µM]; in test [4], 86.1% [0.5 µM]; in test [5], 35.5% [0.5 µM]; in test [6], 11.4% [0.5 µM]. Besides, the growth is 69.9% [0.5 µM] in test [7] and 63.2% [0.5 µM] in test [8].
For `CCNC(=O)Oc1ccc(/C(=C(/CC)Cc2ccccc2)c2ccc(OCCN3CCOCC3)cc2)cc1`, the growth in test [1] was 20.5%; in test [2], 69.9%; in test [3], 49.9%; in test [4], 59.3%; in test [5], 22.5%; in test [6], 41.6%. Moreover, the growth is 79.5% in test [7] and 37.3% in test [8].
As for `Cc1nssc1=S`, the growth is 105% in test [1]; 110% in test [2]; 104% in test [3]; 103% in test [4]; 93.7% in test [5]; 96.9% in test [6]. Besides, the growth in test [7] and in test [8] was 108% each time.
`CCCC(C)(C)COC(=O)c1cccc(N)c1`: the growth was 92% in test [1]; 79.9% in test [2]; 111% in test [3]; 104% in test [4]; 91.7% in test [5]; 84.9% in test [6]. Further, the growth in test [7] was 96.9%; in test [8], 106%.
On to `C=C1C(=O)O[C@H]2[C@H]1CC/C(CNC(=O)/C1=C/CC[C@@]3(C)O[C@H]3[C@H]3OC(=O)C(=C)[C@@H]3CC1)=C\CC[C@@]1(C)O[C@@H]21`, for which the growth is 69.8% in test [1]; 101% in test [2]; 96.4% in test [3]; 77.4% in test [4]; 75% in test [5]; 82.5% in test [6]. Moreover, the growth was 105% in test [7] and 102% in test [8].
As for `COc1ccc(-c2nnc(SCC(=O)Nc3ccc(C(=O)/C=C/c4ccc(Cl)cc4)cc3)o2)cc1OC`, the growth is 90.1% in test [1]; 57.3% in test [2]; 81.1% in test [3]; 101% in test [4]; 57.5% in test [5]; 75.6% in test [6]. The growth in test [7] is 96%; in test [8] it was 97.9%.
In the case of `COc1ccccc1S(=O)(=O)Nc1ccc2c3c(cc(-c4ccoc4)nc13)C(=O)N2C`, the growth was 70.1% in test [1]; 78.7% in test [2]; 32.8% in test [3]; 71.3% in test [4]; 35.5% in test [5]; 63% in test [6]. Also, the growth in test [7] was 74.7%; in test [8], 58.1%.
`O=C(Nc1ccc(-n2ccc3c(NC(=O)c4ccccc4)ncnc32)cc1)c1ccc(Cl)c(C(F)(F)F)c1`: the growth was 30.4% in test [1]; 55.1% in test [2]; 18.2% in test [3]; -3.54% (active) in test [4]; 12.5% in test [5]; -32% (active) in test [6]. Also, the figures for the growth in test [7] and in test [8] were 48.2% and 11.1%, respectively.
On to `O=C(N/N=C/c1ccccc1O)c1ccccc1O`, for which the growth in test [1] was 25.7%; in test [2] it was 34%; in test [3], 63%; in test [4], 41.4%; in test [5], 11.1%; in test [6] it was 26.7%. Moreover, the growth was 43% in test [7] and 33.5% in test [8].
Regarding `COc1ccc(NC(=O)COCCOCCNC[C@@H]2C(=O)O[C@H]3[C@H]2CC/C(COC(=O)OC/C2=C/CC[C@@]4(C)O[C@H]4[C@H]4OC(=O)[C@@H](CN(C)C)[C@@H]4CC2)=C\CC[C@@]2(C)O[C@@H]32)c(O)c1C(N)=O`, the growth is 15.8% in test [1]; 56.8% in test [2]; 49.6% in test [3]; -6.42% (active) in test [4]; 19.4% in test [5]; -38.6% (active) in test [6]. For the same compound, the growth in test [7] was 106%; in test [8] it was 79.3%.
With `O=C(Nc1cccc(-n2ccc3c(NC(=O)c4ccccc4)nccc32)c1)Nc1cc(C(F)(F)F)cc(C(F)(F)F)c1`, the growth is 55% in test [1]; 2.85% (active) in test [2]; -34.1% (active) in test [3]; 21.2% in test [4]; 13.6% in test [5]; -15.8% (active) in test [6]. Moreover, the values for the growth in test [7] and in test [8] were 13.2% and -15.2% (active), respectively.
On to `COc1ccc(/C=C/C(=O)c2ccc(-n3cc(CN4CCN(c5cc6c(cc5F)c(=O)c(C(=O)O)cn6C5CC5)CC4)nn3)cc2)cc1OC`, for which the growth in test [1] is 28.1%; in test [2] it was 51%; in test [3], 5.4% (active); in test [4], 9.41% (active); in test [5], 16.1%; in test [6], -39.5% (active). Further, the values for the growth in test [7] and in test [8] were -39.7% (active) and 8.81% (active), respectively.
Turning to `CC(C)CNCC(=O)Nc1ccc(Cc2ccc(NC(=O)CNCC(C)C)cc2)cc1`, the growth in test [1] is 68%; in test [2], 51.7%; in test [3], 88.5%; in test [4] it was 77.5%; in test [5], 43.8%; in test [6], 36.4%. Moreover, the growth in test [7] was 36.6%; in test [8], 67.7%.
With `O=C(Nc1ccccc1Cl)c1c[nH]c(=O)c(-c2ccc(N3CCCOC4(CC4)C3)cc2)c1`, the growth in test [1] was 31.5%; in test [2], 56.3%; in test [3], 56.4%; in test [4], 78.1%; in test [5] it was 40%; in test [6], 42.4%. Further, the growth is 67.5% in test [7] and 74.3% in test [8].
Turning to `Nc1ncnc2c1c(C(F)(F)F)cn2[C@@H]1O[C@H](CO)[C@@H](O)[C@H]1O`, the growth in test [1] was -0.423% (active); in test [2], -10.2% (active); in test [3], 12.3%; in test [4], 5.25% (active); in test [5] it was 7.41% (active); in test [6], 8.38% (active). Moreover, the growth is 7.21% (active) in test [7] and 4.05% (active) in test [8].
With `O=C1OC(c2ccc(-c3ccccc3)cc2)=C/C1=C/C=C/c1ccccc1`, the growth in test [1] was 101%; in test [2], 111%; in test [3], 106%; in test [4], 97%; in test [5], 87.9%; in test [6] it was 88%. The figures for the growth in test [7] and in test [8] were 106% and 103%, respectively.
